Experimental data as given in PubChem BioAssay (Tox21).
Records with an inconclusive call do not appear. Activity calls are given as the source filed them. Unless noted, calls follow the shape of the dose curve; as a rule, active = well fitted curve in the direction sought with a large enough effect in the repeat runs; inconclusive = weak or mixed curves; inactive = no such curve, though single readings can be large; an effect the other way counts as inactive or inconclusive.

Tests used:
[1] = qHTS assay to identify small molecule antagonists of the thyroid receptor (TR) signaling pathway - cell viability counter screen (AID 743064); also: nearly all actives have a fitted effect of over 50% in size; also: potency is read from the fitted curve at half-maximal effect
Summary of the method: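 In-well cytotoxicity read by CellTiter-Fluor (30 min, 37 C) following 23.5 h exposure of GH3 cells bearing a TRE-luciferase sensor. Compounds were added alongside 1 nM (final) T3 to drive TR transactivation.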

[2] = qHTS assay to identify small molecule antagonists of the thyroid receptor (TR) signaling pathway (AID 743065); also: nearly all actives have a fitted effect of over 55% in size; also: potency is read from the fitted curve at half-maximal effect
Summary of the method: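 GH3.TRE-Luc rat pituitary cells (two TREs driving luciferase) were dosed with compound, then stimulated with 1 nM T3 (final) for 23.5 h at 37 C. ONE-Glo luminescence was the read-out, with CellTiter-Fluor fluorescence as the cytotoxicity counter-screen.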

[3] = test system: thyroid hormone receptor (rat, GH3 cells); experiment: qHTS assay to identify small molecule agonists of the thyroid receptor (TR) signaling pathway (AID 743066; calls by dose curve)
[4] = qHTS assay to identify small molecule antagonists of the estrogen receptor alpha (ER-alpha) signaling pathway - cell viability counter screen (AID 743074; calls by dose curve;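 also: HEK293 cells carrying ER-alpha-UAS-bla reporter stimulated with 17beta-estradiol; nearly all actives have a fitted effect of over 45% in size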)
[5] = qHTS assay to identify small molecule antagonists of the estrogen receptor alpha (ER-alpha) signaling pathway using the BG1 cell line - cell viability counter screen (AID 743081);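 also: compound given together with 17beta-estradiol as the ER stimulus; series mostly up to about 70 µM; nearly all actives have a fitted effect of over 45% in size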
[6] = biological target: Aromatase (Homo sapiens) (UniProt P11511); experiment: qHTS assay to identify aromatase inhibitors (AID 743083); also: series mostly up to about 70 µM; nearly all actives have a fitted effect of over 55% in size

Measured: Potency

Chain of Aromatase (Homo sapiens) (P11511 whole entry, looked up): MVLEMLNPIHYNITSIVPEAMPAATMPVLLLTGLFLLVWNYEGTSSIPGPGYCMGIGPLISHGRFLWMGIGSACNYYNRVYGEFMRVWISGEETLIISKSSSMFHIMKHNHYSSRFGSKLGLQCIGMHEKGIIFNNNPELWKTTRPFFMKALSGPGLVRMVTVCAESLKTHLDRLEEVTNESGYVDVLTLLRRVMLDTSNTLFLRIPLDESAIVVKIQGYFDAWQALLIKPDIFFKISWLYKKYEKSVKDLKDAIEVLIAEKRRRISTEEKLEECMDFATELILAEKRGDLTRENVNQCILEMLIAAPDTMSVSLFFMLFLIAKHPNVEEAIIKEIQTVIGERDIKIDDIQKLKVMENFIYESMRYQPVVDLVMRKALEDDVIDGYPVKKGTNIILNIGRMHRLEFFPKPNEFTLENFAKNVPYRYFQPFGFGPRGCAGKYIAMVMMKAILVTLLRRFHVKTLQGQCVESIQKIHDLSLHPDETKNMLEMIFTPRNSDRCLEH

O=c1[nH]cnc2c1ncn2[C@@H]1O[C@H](CO)[C@@H](O)[C@H]1O
inactive: all assays above

CCN(CC)C(=O)N(CC)CC
inactive: all assays above

CC(=O)Oc1cc(C(C)C)c(OCCN(C)C)cc1C
not listed: [5]
inactive: all other assays above

CCN1CC(CCN2CCOCC2)C(c2ccccc2)(c2ccccc2)C1=O (stereo not drawn)
inactive: all assays above

CC(=O)Nc1ccc(C)c(Cl)c1
inactive: all assays above

CCCCOc1cc(C(=O)NCCN(CC)CC)c2ccccc2n1
active: [1] 11.4 µM | [2] 10.1 µM
inactive: all other assays above

OCCN1CCN(CCO)CC1
inactive: all assays above

CC(=O)OC(C)OC(C)=O
inactive: all assays above

Cc1ccc(C(C)C)cc1O
inactive: all assays above

CC1=NN(c2cc(Cl)c(S(=O)(=O)O)cc2Cl)C(=O)C1N=Nc1ccc(S(=O)(=O)O)cc1 (stereo not drawn)
inactive: all assays above

CCCCNCCCC
inactive: all assays above

COC(C)CCO (stereo not drawn)
inactive: all assays above

CC1CN(c2ccccc2)NC1=O (stereo not drawn)
inactive: all assays above

COc1cc2c(cc1N)oc1ccccc12
inactive: all assays above
